Source: PubChem (National Center for Advancing Translational Sciences (NCATS))
Sfp inh – qHTS Assay for Inhibitors of Bacillus subtilis Sfp phosphopantetheinyl transferase (PPTase); Biochemical Sfp PPTase activity, qHTS; hit rate 3.5% among 310,000; 4'-phosphopantetheinyl transferase ffp (Bacillus subtilis), Q9F4F7; AID 1490, 2009; Potency, µM, for the others: largest response in the series, negative = inhibition, hits mostly inhibitors;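 also: the enzyme is Sfp with the accession as filed and its product quenches rhodamine fluorescence; 0% = enzyme reaction without inhibitor and -100% = no enzyme wells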
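After 15 min at room temperature with compound, 15 nM Sfp received 5 uM rhodamine-CoA plus 12.5 uM BHQ-2-ybbR (50 mM Hepes pH 7.6, 10 mM MgCl2). Rate came from the fluorescence difference over 30 min, ex 525/em 598 nm.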
L3MBTL1 block – qHTS Assay for the Inhibitors of L3MBTL1 | hit rate 0.66% among 230,000 | AlphaScreen L3MBTL1–H3K9me1 peptide binding | Potency, µM (doses to about 57.1 µM), without a hit: at the highest dose activity, negative = inhibition, usual class: inhibitors | AID 485360, 2010; also: % is scaled to controls: 0 for no effect and ±100 for the full control effect; nearly all actives have a fitted effect of over 60% in size
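L3MBTL1 (50 nM) pre-complexed 30 min with biotinylated H3(1-15)K9me1 peptide (75 nM), then compounds added for 30 min at room temperature; AlphaScreen streptavidin donor/nickel chelate acceptor beads (10 ug/mL final) read after 30 min dark incubation.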
BAZ2B block – qHTS Assay for Inhibitors of BAZ2B; AlphaScreen BAZ2B-H3K14Ac peptide displacement; Potency, µM (series often up to 114 µM), for inactives: at the top dose activity change, negative = inhibition, usual class: inhibitors; AID 504333, 2011; hit rate 4.4% among 360,000; also: % is scaled to controls: 0 for no effect and ±100 for the full control effect; nearly all actives have a fitted effect of over 60% in size
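Multi-concentration screen (max 110 uM) measuring displacement of acetylated histone H3 peptide from BAZ2B by AlphaScreen, using 50 nM protein, 50 nM peptide and 10 ug/mL streptavidin donor plus Ni-chelate acceptor beads.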
HP1b chromo inh – HTS for Inhibitors of HP1-beta Chromodomain Interactions with Methylated Histone Tails; AlphaScreen HP1-beta / biotin-H3K9me3 peptide binding; Potency, µM (top dose mostly 114 µM), for the others: at the top dose activity change, negative = inhibition, hits mostly inhibitors; AID 540317, 2011; Chromobox protein homolog 1 (Homo sapiens), P83916; hit rate 0.56% among 390,000; also: nearly all actives have a fitted effect of over 70% in size
Target sequence (P83916 whole entry, looked up): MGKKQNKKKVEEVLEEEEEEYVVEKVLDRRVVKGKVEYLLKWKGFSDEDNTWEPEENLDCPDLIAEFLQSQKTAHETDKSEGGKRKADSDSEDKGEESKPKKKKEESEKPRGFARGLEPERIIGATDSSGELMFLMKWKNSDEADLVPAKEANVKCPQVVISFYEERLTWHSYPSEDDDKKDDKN
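Compound inhibition of the preformed complex between 50 nM HP1-beta and 50 nM biotinylated H3K9me3 peptide was read by AlphaScreen. Buffer was PBS pH 7.4 with 0.01% Tween-20. Incubations ran 30 min at room temperature, with 10 ug/mL donor/acceptor beads.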
JMJD2A Tudor inh – qHTS Assay for Inhibitors of JMJD2A-Tudor Domain; Lysine-specific demethylase 4A (Homo sapiens), O75164; AlphaScreen JMJD2A-Tudor / H3K4me3 peptide binding; Potency, µM (top dose mostly 114 µM), without a hit: top-dose activity change, negative = inhibition, hits mostly inhibitors; hit rate 4.4% among 390,000; AID 504339, 2011; also: % is scaled to controls: 0 for no effect and ±100 for the full control effect; nearly all actives have a fitted effect of over 50% in size
G9a inh – qHTS Assay for Inhibitors of Histone Lysine Methyltransferase G9a; Histone-lysine N-methyltransferase EHMT2 (Homo sapiens), Q96KQ7; Potency, µM (titrated, usually from 102 µM), for inactives: top-dose activity, negative = inhibition, actives largely listed as inhibitors; G9a H3K9 monomethylation, AlphaScreen, 2 h; hit rate 8.8% among 350,000; also: % is scaled to controls: 0 for no effect and ±100 for the full control effect; nearly all actives have a fitted effect of over 75% in size
Target sequence (Q96KQ7 913-1193 limits assumed): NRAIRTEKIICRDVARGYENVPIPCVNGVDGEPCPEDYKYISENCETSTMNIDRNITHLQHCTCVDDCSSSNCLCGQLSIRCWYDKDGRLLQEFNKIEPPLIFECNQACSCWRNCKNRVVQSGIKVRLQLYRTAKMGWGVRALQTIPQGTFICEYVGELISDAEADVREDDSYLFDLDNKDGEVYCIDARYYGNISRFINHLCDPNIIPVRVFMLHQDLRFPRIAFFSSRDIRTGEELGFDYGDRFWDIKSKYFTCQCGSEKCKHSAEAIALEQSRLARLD
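Methyltransferase reactions run at room temperature for 2 h (20 nM enzyme, 500 nM biotin-H3K9 peptide, 20 uM SAM) after a 15 min compound preincubation; product detected by AlphaScreen beads and anti-H3K9me1 antibody.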
An asterisk follows results filed as active; ? = inconclusive; . = no result given; [ ] = dose if it differs, or a comment. Compounds with a hit are over-represented: about 12% of the library has one in this group of screens. Calls follow the shape of the dose curve; as a rule, active = well fitted curve in the direction sought with a large enough effect; inconclusive = small, poorly fitted or top-dose-only effect, or another doubt; inactive = no such curve, though single readings can be large; an effect the other way counts as inactive or inconclusive. Potency is read from the fitted curve at half-maximal effect.

SMILES | Sfp inh | L3MBTL1 block | BAZ2B block | HP1b chromo inh | JMJD2A Tudor inh | G9a inh
COc1ccc(/C=N/NC(=O)c2nnn(-c3nonc3N)c2-c2cccs2)cc1OC | 0% | . | 56µM* | 28% | -23% | -3%[0.0925 µM]
COc1cccc(NC(=O)CN(C)C(=O)CC(C)c2ccccc2)c1 (stereo unspecified) | 19% | . | -10% | 32% | -14% | 7%
Cc1cc(C)cc(NC(=O)C(Cc2ccccc2)N2Cc3ccccc3C2=O)c1 (stereo unspecified) | . | . | 1% | -9% | -16% | -12%[59 µM]
Cc1ccccc1N(CC(=O)NCC1CCCO1)C(=O)CCC(=O)Nc1nccs1 (stereo unspecified) | 20% | . | 0% | 27% | -1% | -3%[59 µM]
Cc1oc2c(O)c(O)ccc2c(=O)c1-c1cnn(-c2ccccc2)c1 | ? | -17% | ? | 10% | ? | ?
CCCOc1ccc(N2C(=O)CC(SC(=NCC)NCC)C2=O)cc1 (stereo unspecified) | 12% | 4% | 9% | 27% | -4% | -13%[59 µM]
COc1ccc(-c2cn(-c3ccccc3)c(=S)[nH]2)cc1OC | ? | . | ? | -6% | -33% | 8.9µM*
CCOC(=O)Cn1c(=O)n(CC2CCCO2)c2nc(-c3ccccc3F)nc(C(N)=O)c21 (stereo unspecified) | . | . | -13% | 13%[57 µM] | -17% | 7%[59 µM]
O=C(CSc1nnc(SCc2cccc3ccccc23)s1)Nc1ccc(C(=O)O)cc1 | 19% | -10% | ? | ? | 13µM* | ?
c1ccc(CNc2nc3ccccc3n2CCN2CCOCC2)nc1 | 89µM* | -5% | 71µM* | 19% | 25µM* | -26%[59 µM]
Cc1ccc(C)c(N2CCN(C(=O)Cn3nc(Cc4cccnc4)c4ccccc4c3=O)CC2)c1 | . | . | ? | 5% | ? | -29%[59 µM]
CCCc1cc(-c2nc(-c3ccc(Br)cc3)cs2)ccn1 | ? | 52% | 55% | 132% | 78% | 20%[59 µM]
COc1ccc(Cc2n[nH]c(=S)n2Cc2ccccc2)cc1Cl | 9% | -12% | ? | -18% | 56µM* | 6.3µM*
COc1ccc(C(=O)Nc2nnc(C3=COCCO3)o2)cc1 | -15% | . | 16µM* | 45% | 40µM* | -47%
CC(C)C[C@@H](CNCC(=O)[C@H](C)NC(=O)c1[nH]cnc1C(=O)N[C@@H](C)CN)NC(=O)c1nc[nH]c1C(=O)N[C@@H](C)C(=O)O | . | . | . | 66% | 50µM* | .
COCCn1c(=O)c(C)nc2cnc(Oc3ccc(OC)cc3)nc21 | 8% | . | . | . | . | -1%[0.501 µM]
COc1ccccc1CNC(=O)C1CCCN(S(=O)(=O)c2cccc3nonc23)C1 (stereo unspecified) | 5% | . | -46% | 14% | -12% | -30%
O=C(NC(=S)N1CCN(C2CCCCC2)CC1)c1ccccc1 | -16% | 6% | -24% | -11% | -17% | 50µM*
O=C(O)CN1C(=O)/C(=C\C(Br)=C\c2ccccc2)SC1=S | 56µM* | . | 45µM* | ? | ? | 41%[0.501 µM]
CCN(CC)c1ccc(NC(=O)c2cnccn2)cc1S(=O)(=O)Nc1ccc(OC)cc1 | -1% | -14% | -29% | 19% | -16% | 20%[59 µM]
CCOC(=O)Nc1c(C(=O)OC)[nH]c2cc(OC)ccc12 | 5% | -4% | -11% | 4% | -22% | -30%
COc1ccc(C)cc1S(=O)(=O)NCC(c1cccs1)S(=O)(=O)c1ccc(C)cc1 (stereo unspecified) | . | . | -11% | 18% | -15% | 3%[59 µM]
COc1ccccc1C1/C(=C(/O)c2ccccc2)C(=O)C(=O)N1CC(C)C (stereo unspecified) | 4% | -11% | 1% | 12% | ? | ?
Cc1nc2cnc(N(C)C)nc2n(-c2ccccc2)c1=O | 17% | . | . | . | . | -3%[0.501 µM]
CCn1nc(C)cc1C(=O)n1nc(C)c(Sc2ncccn2)c1C | 9% | 12% | 1% | 58% | -8% | .
SMILES | Sfp inh | L3MBTL1 block | BAZ2B block | HP1b chromo inh | JMJD2A Tudor inh | G9a inh
Cc1cccc(C2c3[nH]c4ccccc4c3CCN2C(=O)c2noc3c2CCCC3)n1 (stereo unspecified) | 6% | -8% | ? | -10% | ? | ?
COc1ccc(C(=O)CNc2ccc(C)cc2C)cc1 | 8% | . | ? | -8% | -14% | ?
CCN(CCCNS(=O)(=O)c1ccc2c(c1)CCN2C(C)=O)c1cccc(C)c1 | 11% | -22% | ? | -20% | 22µM* | ?
Cc1ccc(-n2c(=O)c3cccnc3n2CC(=O)Nc2ccc(Br)cc2)cc1C | . | . | 2% | 58% | 8% | 24%[59 µM]
Cc1cccc(-c2nc(C#N)c(N3CCCCCC3)o2)c1 | -14% | . | 13µM* | ? | ? | ?
O=C(O)Cn1c(-c2ccccn2)nc2ccccc21 | -3% | -2% | 3%[57.1 µM] | 14% | 50µM* | ?
C#CCOCCOCCOCCNc1nc(N2CCN(C(=O)[C@H](CC(N)=O)n3cc(C(N)[C@@H](C)CC)nn3)CC2)nc(N2CCN(C(=O)[C@H](CCC(=O)O)n3cc([C@@H](N)CCCCN)nn3)CC2)n1 (stereo partly specified) | . | -8% | . | 14% | 79µM* | .
COc1cc(-c2nc3ccc(C)cn3c2Nc2ccc3c(c2)OCCO3)ccc1O | -17% | ? | 14µM* | 50µM* | ? | 22µM*
COc1ccc(-c2nc(C#N)c(N3CCN(c4ccccc4)CC3)o2)cc1 | -25% | -10% | ? | -24% | ? | 8.9µM*
Cc1cccc(NC(=O)CSc2cn(CC(=O)N3CCCCCC3)c3ccccc23)c1 | . | . | -28% | 36% | -5% | -30%[59 µM]
Cc1ccc(N2C(=O)c3ccccc3C2C(=O)c2cc(C)ccc2O)cc1 (stereo unspecified) | ? | -11% | -12% | ? | ? | 7.9µM*
CCCOc1ccc(/C(O)=C2/C(=O)C(=O)N(c3ccccn3)C2c2ccc(OC)cc2)cc1C (stereo unspecified) | 2% | . | -19% | 20%[57 µM] | -32% | ?
CCN(CC)S(=O)(=O)c1ccc(O)c(NC(=O)c2cc(-c3cc(OC)c(OC)c(OC)c3)nc3ccccc23)c1 | 45µM* | . | -21% | -36% | ? | 7.9µM*
COc1cc(/C=C/C(=O)N2CCCCC2=O)cc(OC)c1OC | -12% | . | . | . | . | .
